35 molecules from the supplement of paper PMC9334596 can be followed below.

Molecules are shown by their SMILES. Over roughly 5,300 compounds, “PER2::LUC luminescence relative to vehicle control” has its median near 0.96; the highest 2% begin near 1.3. The sample as a whole holds a higher share of the highest values than the screen did.

The assay concerns mPer2Luc MEF. The assay is described as follows: PER2::LUC luminescence relative to vehicle control (fold of vehicle); higher = higher PER2::LUC reporter signal. The note with it: 10 µM. An outline of the steps: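 The value is PER2::LUC luminescence expressed as fold of vehicle control. Mouse embryonic fibroblasts carrying the mPer2Luc reporter were seeded at ~3000 cells per well in 384-well plates and grown in DMEM with 10% FBS at 37 °C and 5% CO2. Compounds from commercial libraries were added at 10 μM 48 h after seeding, and luminescence was read with the ONE-Glo luciferase assay system 24 h and 30 h after treatment, followed by an alamarBlue viability assay.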

Take `CO[C@@H]1[C@@H](O[C@@H]2O[C@H](C)[C@@H](O[C@H]3C[C@@](C)(O)[C@@H](OC(=O)CC(C)C)[C@H](C)O3)[C@H](N(C)C)[C@H]2O)[C@@H](CC=O)C[C@@H](C)[C@@H](O)/C=C/C=C/C[C@@H](C)OC(=O)C[C@H]1O`: the “PER2::LUC luminescence” value runs as follows: (time after treatment 24 h) 0.929; (time after treatment 30 h) 1.07.
Consider `CC(C)CCNC(=O)c1ccc2c(c1)nc(Nc1n[nH]c3ccc(-c4ccccc4OC(F)(F)F)cc13)n2C1CCC(O)CC1` (stereo not given), for which the “PER2::LUC luminescence” value by setting is: (time after treatment 24 h) 0.526; (time after treatment 30 h) 0.553.
`COc1ccc(-c2cc(=O)c3c(O)cc(O)cc3o2)cc1O`: the “PER2::LUC luminescence” value runs as follows: (time after treatment 24 h) 0.933; (time after treatment 30 h) 1.03.
Turning to `Cc1cccc(/C=C/c2ccccc2)n1`, the “PER2::LUC luminescence” value was 1.35 (time after treatment 24 h) and 1.16 (time after treatment 30 h).
On to `C#CCN(C)CCCOc1ccc(Cl)cc1Cl`, for which the “PER2::LUC luminescence” value amounted to 1.23 (time after treatment 24 h) and 1.37 (time after treatment 30 h).
Consider `N#Cc1cc(-c2ccnc(Nc3ccc(N4CCOCC4)cc3)n2)ccc1OC1CCOCC1`, for which the “PER2::LUC luminescence” value runs as follows: (time after treatment 24 h) 0.507; (time after treatment 30 h) 0.584.
In the case of `C=CCCCCCCCCCCCC(O)CC(O)CO` (stereo not given), the “PER2::LUC luminescence” value (time after treatment 24 h) was found to be 0.967 and the “PER2::LUC luminescence” value (time after treatment 30 h) was determined as 0.789.
As for `CCCCCCCCOC(=O)C=Cc1ccc(OC)cc1`, the “PER2::LUC luminescence” value turned out to be 1.04 (time after treatment 24 h) and 1.09 (time after treatment 30 h).
In the case of `COc1ccc(-c2cc(=O)c3c(OC(C)=O)cc(OC(C)=O)cc3o2)cc1`, the “PER2::LUC luminescence” value by setting is: (time after treatment 24 h) 1.25; (time after treatment 30 h) 1.3.
As for `NC(=O)c1cccc(NC(=O)/C=C/c2c[nH]c3ccccc23)c1`, the “PER2::LUC luminescence” value was 1.08 (time after treatment 24 h) and 1.06 (time after treatment 30 h).
`CN(CCCNC(=O)c1ccc2nc3c(c(Cl)c2c1)CCCC3)Cc1ccccc1`: the “PER2::LUC luminescence” value runs as follows: (time after treatment 24 h) 0.848; (time after treatment 30 h) 0.958.
For the molecule `COc1ccc2ccc(=O)oc2c1`, the “PER2::LUC luminescence” value by setting is: (time after treatment 24 h) 1; (time after treatment 30 h) 1.01.
Regarding `Cc1ccccc1CNc1ncnc2c1ncn2[C@@H]1O[C@H](CO)[C@@H](O)[C@H]1O`, the “PER2::LUC luminescence” value is 1.35 (time after treatment 24 h) and 1.28 (time after treatment 30 h).
On the same counts, the results for `Oc1ccc(/C=C/c2cc(O)cc(O)c2)cc1` are 1.46 and 1.29.
Consider `C/C1=C\CC(C)(C)/C=C/C(=O)/C(C)=C/CC1`, for which the “PER2::LUC luminescence” value (time after treatment 24 h) is 1.08 and the “PER2::LUC luminescence” value (time after treatment 30 h) worked out at 1.06.
`CC(=O)OCC(=O)[C@@]12OC3(CCCC3)O[C@@H]1C[C@H]1[C@@H]3CCC4=CC(=O)C=C[C@]4(C)[C@@]3(F)[C@@H](O)C[C@@]12C`: the “PER2::LUC luminescence” value turned out to be 0.828 (time after treatment 24 h) and 1.13 (time after treatment 30 h).
With `CN(NC(=O)CC(=O)NN(C)C(=S)c1ccccc1)C(=S)c1ccccc1`, the “PER2::LUC luminescence” value by setting is: (time after treatment 24 h) 1.68; (time after treatment 30 h) 1.1.
For the molecule `COc1ccc(-c2cc(=O)c3c(O)cc(O)cc3o2)cc1`, the “PER2::LUC luminescence” value reads like this: (time after treatment 24 h) 1.41; (time after treatment 30 h) 1.56.
For the molecule `CC(C)(C)c1ccc(/C=C/C(=O)Nc2ccc3c(c2)OCCO3)cc1`, the “PER2::LUC luminescence” value was 0.942 (time after treatment 24 h) and 1.11 (time after treatment 30 h).
For the molecule `Cc1noc(-c2ccc(-c3ccc(CC(=O)O)cc3)cc2)c1NC(=O)OC(C)c1ccccc1Cl` (stereo not given), the “PER2::LUC luminescence” value by setting is: (time after treatment 24 h) 1.1; (time after treatment 30 h) 1.12.
In the case of `CC(C)[C@H](CO)Nc1nc(Sc2cccc(N)c2)c2ncn(C(C)C)c2n1`, the “PER2::LUC luminescence” value (time after treatment 24 h) is 0.582 and the “PER2::LUC luminescence” value (time after treatment 30 h) amounted to 0.686.
On to `OC[C@H]1O[C@@H](n2cnc3c(N[C@H]4CCC[C@@H]4O)ncnc32)[C@@H](O)C1O` (stereo not given in full), for which the “PER2::LUC luminescence” value is, setting by setting: (time after treatment 24 h) 1.25; (time after treatment 30 h) 0.88.
For `O=c1c(O)c(-c2ccccc2)oc2ccccc12`, the “PER2::LUC luminescence” value runs as follows: (time after treatment 24 h) 1.08; (time after treatment 30 h) 1.05.
Turning to `COc1ccc(C2C(=O)c3ccccc3C2=O)cc1`, the “PER2::LUC luminescence” value (time after treatment 24 h) is 1.08 and the “PER2::LUC luminescence” value (time after treatment 30 h) came out at 1.36.
Take `COc1ccc(-c2nc3cc(F)ccc3s2)cc1OC`: the “PER2::LUC luminescence” value runs as follows: (time after treatment 24 h) 1.5; (time after treatment 30 h) 1.52.
For the molecule `Nc1ccc(C(=O)Oc2ccccc2)c(O)c1`, the “PER2::LUC luminescence” value runs as follows: (time after treatment 24 h) 0.958; (time after treatment 30 h) 1.54.
On to `O=c1c(-c2ccc(O)cc2)coc2cc(O)ccc12`, for which the “PER2::LUC luminescence” value was found to be 0.822 (time after treatment 24 h) and 0.788 (time after treatment 30 h).
The like results for `COc1cccc(-c2cc(=O)c3ccccc3o2)c1N` were, in that order, 0.951 and 0.985.
On the same counts, the results for `O=C(Nc1cccc(C(F)(F)F)c1)Nc1cc(Cl)ccc1C(=O)O` are 1.07 and 1.
Consider `O=C(O)c1c[nH]c(=O)cn1`, for which the “PER2::LUC luminescence” value stood at 1.08 (time after treatment 24 h) and 0.999 (time after treatment 30 h).
Take `O=C(O)[C@H]1O[C@@H](Oc2cc3oc(-c4ccccc4)cc(=O)c3c(O)c2O)[C@H](O)[C@@H](O)[C@@H]1O`: the “PER2::LUC luminescence” value by setting is: (time after treatment 24 h) 1.22; (time after treatment 30 h) 1.34.
Turning to `O=C(CCc1ccc(O)cc1)c1c(O)cc(O)cc1OC1OC(CO)C(O)C(O)C1O` (stereo not given), the “PER2::LUC luminescence” value (time after treatment 24 h) was 1.02 and the “PER2::LUC luminescence” value (time after treatment 30 h) came out at 0.948.
Consider `O=c1c(O)c(-c2ccc(O)cc2O)oc2cc(O)cc(O)c12`, for which the “PER2::LUC luminescence” value is 0.955 (time after treatment 24 h) and 0.963 (time after treatment 30 h).
For `CC[C@H](CC[C@@H](C)[C@H]1CC[C@H]2[C@@H]3CC=C4C[C@@H](OC(C)=O)CC[C@]4(C)[C@H]3CC[C@]12C)C(C)C`, the “PER2::LUC luminescence” value stood at 1.04 (time after treatment 24 h) and 1.02 (time after treatment 30 h).
The like results for `COc1ccc([C@@H](C)C(=O)c2ccc(O)cc2O)cc1` were, in that order, 1.1 and 1.08.
